We go through 40 compounds from PubChem BioAssay (Tox21).

The structures appear in SMILES notation. Where “and” joins values, the source holds several entries; their conditions need not be identical. Identical values can stand only once. Inconclusive results are not listed. A call without a number means that no potency is given here. Some compounds were tested as several samples or in several runs, with calls that do not always agree. Calls of active or inactive are those of the source. Calls come from the whole dose curve; as a rule, active = well fitted activation curve with a large enough effect in the repeat runs; inconclusive = weak or mixed curves; inactive = no such curve, though single readings can be large or run the other way.
Potency is the fitted concentration of half-maximal effect.

Aryl hydrocarbon receptor (Homo sapiens), sequence (P35869 whole entry, looked up): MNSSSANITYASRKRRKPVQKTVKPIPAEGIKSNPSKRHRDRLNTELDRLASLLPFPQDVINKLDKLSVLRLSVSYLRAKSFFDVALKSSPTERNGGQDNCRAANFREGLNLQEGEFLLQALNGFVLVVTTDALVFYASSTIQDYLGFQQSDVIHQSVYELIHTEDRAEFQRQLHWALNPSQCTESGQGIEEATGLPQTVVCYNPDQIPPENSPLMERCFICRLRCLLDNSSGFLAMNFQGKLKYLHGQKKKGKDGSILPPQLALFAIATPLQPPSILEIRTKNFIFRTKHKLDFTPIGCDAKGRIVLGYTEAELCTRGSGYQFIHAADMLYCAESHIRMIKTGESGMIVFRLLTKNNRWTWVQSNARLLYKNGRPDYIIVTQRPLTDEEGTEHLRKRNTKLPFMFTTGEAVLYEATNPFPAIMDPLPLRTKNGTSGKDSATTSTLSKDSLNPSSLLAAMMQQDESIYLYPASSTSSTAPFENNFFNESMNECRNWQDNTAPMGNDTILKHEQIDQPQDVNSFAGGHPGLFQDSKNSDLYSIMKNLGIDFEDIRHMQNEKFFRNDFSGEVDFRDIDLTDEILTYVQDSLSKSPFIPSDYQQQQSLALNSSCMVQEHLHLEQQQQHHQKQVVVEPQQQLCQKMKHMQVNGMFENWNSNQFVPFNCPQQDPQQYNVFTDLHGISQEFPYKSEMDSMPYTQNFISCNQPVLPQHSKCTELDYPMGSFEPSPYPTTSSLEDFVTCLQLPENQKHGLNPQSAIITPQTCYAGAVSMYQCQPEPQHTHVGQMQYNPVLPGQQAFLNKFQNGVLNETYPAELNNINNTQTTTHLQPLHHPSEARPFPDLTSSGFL

This assay addresses Aryl hydrocarbon receptor (Homo sapiens) (UniProt P35869). As to the kind of experiment: qHTS assay to identify small molecule that activate the aryl hydrocarbon receptor (AhR) signaling pathway (AID 743085).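 For activation: HG2L7.5c1 human HepG2 liver cells with stably integrated DRE-driven firefly reporter.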 Note: nearly all actives have a fitted effect of over 15% in size. The conditions noted are these: HepG2 AhR-luc (HG2L7.5c1), luciferase, 24 h; series mostly up to 70.3 µM; activation: at the top concentration. The source says: U.S. Tox21 Program National Center for Advancing Translational Sciences [NCATS] NIH Chemical Genomics Center [NCGC] U.S. Environmental Protection Agency [EPA] National Institutes of Environmental Health Sciences [NIEHS] National Toxicology Program [NTP] U.S. Food and Drug Administration [FDA] Tox21 Assay overview: The Aryl hydrocarbon Receptor (AhR), a member of the family of basic helix-loop-helix transcription factors, is crucial to adaptive responses to environmental changes. AhR mediates cellular responses to environmental pollutants such as aromatic hydrocarbons through induction of phase I and II enzymes but also interacts with other nuclear receptor signaling pathways. A cell based HepG2-AhR-luc assay (HG2L7.5c1 cell line, developed by Dr. Michael S. Denison, University of California at Davis, was used to assess the activation of AhR. HepG2 (human hepatocellular carcinoma) cells were stably transfected with an Ah receptor-responsive firefly luciferase reporter gene plasmid containing 20 dioxin responsive elements and luciferase reporter gene. Increased luciferase activity can be used to identify the compounds that induce AhR activation.
Tox21 Assay Protocol Summary: 4000 cells in 5 uL/well were dispensed into white wall/solid bottom 1536-well plates using a Multidrop Combi (Thermo Fisher Scientific Inc., Waltham, MA) dispenser. After the assay plates were incubated at 37C for 5 h, 23 nL of compound or DMSO vehicle was transferred to the assay plates by a pintool station (Kalypsys, San Diego, CA). The plates were incubated at 37C for 24 hr. After 1 ul/well of CellTiter-Fluor reagent (Promega, Madison, WI) was added into the assay plates using a Flying Reagent Dispenser (FRD) (Aurora Discovery, CA), the assay plates were incubated at 37C for 30 min. The fluorescence intensity in the plates was measured using a ViewLux plate reader (PerkinElmer, Shelton, CT), followed by the addition of 4 uL of ONE-Glo Luciferase Assay reagent (Promega) using an FRD (Aurora Discovery). After the assay plates were incubated at room temperature for 30 min, luminescence intensity was measured using a ViewLux plate reader (Perkin Elmer).
Take `CC(=O)O[C@]1(C(C)=O)CC[C@H]2[C@@H]3C=C(C)C4=CC(=O)CC[C@]4(C)[C@H]3CC[C@@]21C`: the Potency entry was “inactive”.
On to `C=CN1CCCC1=O`, for which the “activation” value is -1.42% (inactive).
As to `CC/C=C\C/C=C\C/C=C\CCCCCCCC(=O)O`, the Potency entry was “inactive”.
On to `COC(=O)c1ccc(C)cc1`, for which the Potency entry is “inactive”.
`Oc1ccc(C(c2ccc(O)cc2)C(Cl)(Cl)Cl)cc1`: the Potency result is “inactive”.
Still for that read-out and setting: the same measure for `COC(=O)C(C)Oc1ccc(Oc2ncc(C(F)(F)F)cc2Cl)cc1` (stereo not given): “inactive”.
Still for that read-out and setting: the same measure for `O=S1(=O)CCCO1`: “inactive”; for `C=CCCCCCCCCCC`: “inactive”.
Still for that read-out and setting: the same measure for `COC(=O)CC(=O)OC`: “inactive”; for `NCCN`: “inactive”.
With `CC1(C)OC(=O)NC1=O`, the Potency entry was “inactive”.
As for `C1CN(SSN2CCOCC2)CCO1`, the Potency entry is “inactive”.
`CCC(=O)O[C@H]1[C@H](O[C@@H]2[C@@H](C)[C@H](O[C@H]3C[C@@](C)(OC)[C@@H](O)[C@H](C)O3)[C@@H](C)C(=O)O[C@H](CC)[C@@](C)(O)[C@H](O)[C@@H](C)C(=O)[C@H](C)C[C@@]2(C)O)O[C@H](C)C[C@@H]1N(C)C`: the Potency entry is “inactive”.
As for `Nc1ccc2c(O)cc(S(=O)(=O)O)cc2c1`, the Potency result was “inactive”.
As for `Oc1c(Cl)ccc(Cl)c1Cl`, the “activation” value was 0.517% (inactive).
`COc1ccc(-c2coc3cc(O)cc(O)c3c2=O)cc1`: the Potency was 9.77 µM (active) and 9.69 µM (active).
As for `CC1(C)C(C=C(Cl)Cl)C1C(=O)OCc1cccc(Oc2ccccc2)c1` (stereo not given), the “activation” value was 3.7% (inactive).
With `CN(C)C`, the Potency entry was “inactive”.
For `C[C@]12CC[C@@H]3c4ccc(O)cc4CC[C@H]3[C@@H]1CC[C@H]2O`, the Potency result is “inactive”.
With `CC(=O)Nc1ccc2c(c1)Cc1cc(NC(C)=O)ccc1-2`, the Potency entry is “inactive”.
For the compound `CC1(C)NC(=O)N(c2ccc([N+](=O)[O-])c(C(F)(F)F)c2)C1=O`, the Potency result was “inactive”.
For `CCCCCCCCCCCCCO`, the Potency entry is “inactive”.
Still for that read-out and setting: the value for `O=C1OC2(c3ccccc31)c1cc(I)c(O)c(I)c1Oc1c2cc(I)c(O)c1I` was 23.7 µM (active) and inactive.
Regarding `[Na+]`, the Potency result is “inactive”.
For `Nc1cc(Cl)c(N)c(Cl)c1`, the Potency was 27.1 µM (active) and 21.7 µM (active).
Turning to `C=C[Si](OCCOC)(OCCOC)OCCOC`, the Potency entry is “inactive”.
On the same count and under the same terms, the same measure for `Nc1cc([N+](=O)[O-])ccc1C(=O)O`: 21.7 µM (active).
In the case of `Brc1nc2ccccc2s1`, the Potency is 30.5 µM (active) and 13.7 µM (active).
The same measure, in the same setting: the value for `CN1CCOCC1` was “inactive”; that for `C=CCNCC=C` was “inactive”; that for `[O-]/[N+](=N\O)c1ccccc1` was 30.6 µM (active).
Consider `COCCOCCOCCO`, for which the Potency entry was “inactive”.
For the compound `O=C1CCc2ccccc2O1`, the Potency entry is “inactive”.
As to `C/C=C/C(=O)N(CC)c1ccccc1C`, the Potency result is “inactive”.
Consider `CCC/C=C/C=O`, for which the Potency result was “inactive”.
Consider `CCO[Si](CCCNC(N)=O)(OCC)OCC`, for which the Potency entry is “inactive”.
The same measure, in the same setting: the value for `C=C1C[C@H]2[C@@H]3C=C(C)C4=CC(=O)CC[C@]4(C)[C@H]3CC[C@]2(C)[C@@]1(OC(C)=O)C(C)=O` was “inactive”; that for `Cc1ccc(S(=O)(=O)O)cc1C` was “inactive”; that for `O=C(O)CCCCCCCCCCCC(=O)O` was “inactive”.
`Nc1ccc(O)c(N)c1`: the Potency entry is “inactive and 1.37 µM (active)”.
